Source: PubChem (National Center for Advancing Translational Sciences (NCATS))
Shown are actives, neighbours in structure and some others; about 3.1% of the full set was active somewhere.
VDR inhibitor = Inhibitors of the vitamin D receptor (VDR): qHTS; Vitamin D3 receptor (Homo sapiens), P11473; VDR-SRC2-3 peptide fluorescence polarization, 2 h; Potency, µM, without a hit: max response, negative = inhibition, hits mostly inhibitors; actives 0.93% (n = 400,000); AID 504847, 2011; also: potency is read from the fitted curve at half-maximal effect; % is scaled to controls: 0 for no effect and ±100 for the full control effect
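Fluorescence polarization assay measuring small-molecule disruption of VDR binding to the coregulator peptide SRC2-3. Compounds were pin-transferred (23 nl) into the reagent mix and incubated 2 h at room temperature before reading.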
PTAP TSG101 blk = qHTS Assay for Iinhibitors of HIV-1 Budding by Blocking the Interaction of PTAP/TSG101; Tumor susceptibility gene 101 protein (Homo sapiens), Q99816; Fluorescence polarization, FITC-PTAP peptide / Tsg101 binding; Potency, µM (titrated, usually from 115 µM), inactives show at the top dose activity change, negative = inhibition, hits mostly inhibitors; 340,000 tested, under 10 active; AID 493005, 2010; active = well fitted inhibition curve with a large enough effect in the main read-out, with a control signal flat, not every such curve was filed as active; inconclusive = small, poorly fitted or top-dose-only effect, or effect the other way, or a change in a side signal; inactive = no such curve, though single readings can be large or run the other way; also: potency is read from the fitted curve at half-maximal effect; % of control where 0% means no effect
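Compounds were pin-transferred onto Tsg101 binding domain (10 uM final) in HEPES pH 7.5 buffer, then FITC-PTAP peptide was added at 50 nM final. After 20 min at RT, polarization reported peptide displacement across a qHTS concentration series.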
TSHR antagonist = Antagonists of the Thyroid Stimulating Hormone Receptor: HTS campaign; Thyrotropin receptor (Homo sapiens), P16473; TSHR-expressing cells, TSH-stimulated cAMP HTRF, 2 h; active compounds read low; activity change, negative = inhibition, % at 11.5 µM; actives 0.2% (n = 330,000); AID 504810, 2011;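 active = activity change below a set negative limit, meaning inhibition stronger than a set level, cut at about -70% in these data; inconclusive = activity change between two set negative limits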; also: % is scaled to controls: 0 for no effect and ±100 for the full control effect
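Cell-based HTRF cAMP assay; TSHR cells + compound, TSH EC80 (4nM final), 2 h, 37 deg C. Lysis with anti-cAMP cryptate and cAMP-d2, 30 min RT, read 665/620 nm.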
uPA surface inh = qHTS for Inhibitors of Cell Surface uPA Generation | AID 540303, 2011 | cell surface uPA generation assay, qHTS | actives 0.31% (n = 330,000) | Potency, µM (series often up to 38.3 µM), without a hit: top-dose activity change, negative = inhibition, most hits filed as inhibitors; active = well fitted inhibition curve with a large enough effect; inconclusive = small, poorly fitted or top-dose-only effect; inactive = no such curve, though single readings can be large or run the other way; tested in mouse RAW 264.7 cells; also: potency is read from the fitted curve at half-maximal effect; % is scaled to controls: 0 for no effect and ±100 for the full control effect; nearly all actives have a fitted effect of over 55% in size
PLK1 PBD inh = qHTS for Inhibitors of PLK1-PDB (polo-like kinase 1 - polo-box domain): Primary Screen | Plk1 PBD binding of FITC phosphopeptide, fluorescence polarization | Potency, µM, for inactives: max response, negative = inhibition, most hits filed as inhibitors | actives 2.8% (n = 360,000) | AID 720504, 2013; also: potency is read from the fitted curve at half-maximal effect; series mostly up to about 57 µM; % is scaled to controls: 0 for no effect and ±100 for the full control effect; nearly all actives have a fitted effect of over 65% in size
Target sequence (P53350 whole entry, looked up, the tested form may be a part): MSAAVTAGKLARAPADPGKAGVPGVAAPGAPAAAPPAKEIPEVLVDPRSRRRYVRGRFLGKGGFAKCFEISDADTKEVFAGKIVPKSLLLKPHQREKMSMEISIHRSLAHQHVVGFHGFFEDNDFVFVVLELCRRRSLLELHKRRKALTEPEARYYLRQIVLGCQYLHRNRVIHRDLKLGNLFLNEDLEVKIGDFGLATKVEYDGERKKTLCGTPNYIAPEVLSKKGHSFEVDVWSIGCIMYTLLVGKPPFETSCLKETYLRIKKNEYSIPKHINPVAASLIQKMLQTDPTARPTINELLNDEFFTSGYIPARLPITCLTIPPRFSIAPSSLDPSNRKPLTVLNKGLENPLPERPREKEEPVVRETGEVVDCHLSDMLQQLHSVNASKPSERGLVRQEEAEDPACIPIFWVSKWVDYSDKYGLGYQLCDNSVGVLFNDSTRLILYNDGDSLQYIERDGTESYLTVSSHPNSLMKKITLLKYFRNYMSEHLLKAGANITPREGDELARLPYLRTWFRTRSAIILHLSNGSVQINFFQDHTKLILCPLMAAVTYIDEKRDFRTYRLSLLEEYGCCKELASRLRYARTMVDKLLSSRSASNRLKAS
* = called active by the depositor; ? = inconclusive; . = not tested or not shown. Unless noted, calls follow the shape of the dose curve; as a rule, active = well fitted curve in the direction sought with a large enough effect; inconclusive = small, poorly fitted or top-dose-only effect, or another doubt; inactive = no such curve, though single readings can be large; an effect the other way counts as inactive or inconclusive.

SMILES	VDR inhibitor	PTAP TSG101 blk	TSHR antagonist	uPA surface inh	PLK1 PBD inh
O=C(N/N=C\c1ccc(Br)o1)C1COc2ccccc2O1 (stereo not drawn)	-8.1%	-9.1%	-2.3	-23.7%	16.8µM*
NC(=N\N=Cc1ccccc1)/C(N)=N/N=Cc1ccccc1	-4.3%	-0.3%	.	-2.3%	-3.2%
CCCc1cc(CNC(=O)C2CCC(=O)N(Cc3ccccc3OC)C2)on1 (stereo not drawn)	-8.6%	-1.3%	-5.4	-9.5%	-3.0%
Cc1ccc2c(c1)c1c(c(=O)n(-c3ccccc3C)c(=O)n1CC(=O)N1CCCC1)n2C	0.4%	.	.	.	.
O=C(O)CN1C(=O)/C(=C/C=C/c2ccccc2)SC1=S	-10.4%	-2.8%	5.2	?	?
N#C/C(=C\c1cccs1)C(=O)c1ccccc1Cl	35.5µM*	0.2%	-12.1	?	1.5µM*
COc1ccc(-c2ccc(CN3C(C)C(=O)N(Cc4cn(CCC5OCCO5)nn4)CCS3(=O)=O)cc2)cc1 (stereo not drawn)	.	.	.	.	42.3µM*
COc1ccc(-c2nc3cnc(N4CCN(C)CC4)nc3n(Cc3cccs3)c2=O)cc1	-2.2%	.	.	.	.
CC(C)N1C(=O)S/C(=C/c2ccc3c(c2)n(C)c(=O)n3C)C1=O	-9.2%	-2.8%	-11.6	-9.8%	-2.3%
O=C(O)c1ccc(N/N=C/c2ccc(-c3cccc(Cl)c3)o2)cc1	-5.0%	-3.3%	-13.3	-7.0%	?
COc1cccc(C(=O)NC(=S)Nn2cnnc2)c1OC	-0.4%	0.3%	12.1	5.5%	23.8µM*
Cc1cc(N)ccc1N1CCCC1	70.8µM*	-8.5%	0.7	1.2%	?
CC1=CC2C(=O)c3cccc(O)c3C(=O)C2C(O)=C1 (stereo not drawn)	25.1µM*	.	.	.	.
O=C(NCCN1CCOCC1)c1ccc2c(c1)N(Cc1ccccc1)CCS2	?	-1.8%	-10.5	-8.5%	26.7µM*
COc1ccc(NC(=O)CN(C)C(=O)CCNC(=O)c2ccccc2OC)cc1	-1.3%	-1.9%	5.8	2.6%	-7.4%
Cc1c(C#N)c(NC(=O)CCl)n(Cc2cccs2)c1C	-26.4%	-1.2%	-6.5	5.01µM*	-10.5%
COc1ccc(NC(=S)NCCCN2CCCC2)cc1Cl	-20.0%	-0.3%	-2.9	0.9%	18.9µM*
O=C(COCc1cc(-c2ccco2)on1)NC1CCCCC1	11.2%	-4.1%	17.4	-24.8%	5.9%
COc1ccc(Cl)cc1NC(=O)CN(C)CC(=O)Nc1cc(OC)c(OC)c(OC)c1	6.9%	-2.4%	-3.1	3.55µM*	5.0%
Cc1ccccc1CCNC(=O)c1ccc(NC(=O)N2CC(C)Sc3ccccc32)cc1 (stereo not drawn)	-3.1%	.	.	.	.
CCOC(=O)c1c(/N=C/N(C)C)sc(/C=N/Nc2ccccc2)c1-c1ccc(Cl)cc1	?	1.7%	-3.2	-5.8%	29.9µM*
CC(=O)c1cccc(NC(=O)Cn2cnc(S(=O)(=O)N3CCCCC3)c2)c1	20.3%	-1.4%	-9.1	2.4%	1.1%
Cc1ccccc1NC(=O)CSc1nnc(-c2ccco2)n1N	?	-4.4%	5.6	6.1%	18.9µM*
COC(=O)C(CCSC)Nc1ncnc2onc(-c3ccc(F)cc3)c12 (stereo not drawn)	-13.9%	.	.	.	.
O=C1CN(C(=O)COc2ccccc2)C(c2ccc(F)cc2)c2cc(Br)ccc2N1 (stereo not drawn)	-2.1%	.	.	.	.
SMILES	VDR inhibitor	PTAP TSG101 blk	TSHR antagonist	uPA surface inh	PLK1 PBD inh
COc1ccccc1-c1cn(-c2ccccc2)c(=S)[nH]1	3.0%	-6.2%	24.0	-3.3%	-27.3%
CCOc1ccccc1CNC(=O)CCCN1C(=O)c2cccnc2Oc2ccc(Cl)cc21	9.2%	.	.	.	.
CC1(C(=O)Nc2ccc3c(c2)OCCO3)CN(S(C)(=O)=O)CC(=O)N1Cc1cccc(C(F)(F)F)c1 (stereo not drawn)	.	.	.	.	-4.1%
COc1cccc(N2[C@@H](CC(C)=O)c3ccc(/C=C/C(C)=O)cc3S2(=O)=O)c1	?	-16.0%	.	3.16µM*	-10.8%
O=C(O)CCN1C(=O)/C(=C\c2ccc(-c3nc4ccccc4s3)o2)SC1=S	-9.2%	1.7%	-0.1	1.2%	8.44µM*
O=C(CCN1C(=O)/C(=C/c2ccccc2Cl)SC1=S)NC1C=CS(=O)(=O)C1 (stereo not drawn)	-7.3%	-1.3%	-10.8	7.94µM*	-0.1%
COc1ccccc1CNC(=O)CCc1nnc2ccc(NCCCN3CCCC3=O)nn12	-8.7%	-1.1%	-1.8	5.4%	21.2µM*
Cc1ccc([C@@H]2CC=C(C(=O)O)[C@H](c3ccc(F)cc3)N2S(=O)(=O)c2ccc(C)cc2)cc1	-22.1%	-1.2%	-0.9	1.2%	-19.7%
Cc1cc(C(=O)CCl)c(C)n1-c1cccc([N+](=O)[O-])c1	-20.5%	-2.6%	-11.0	.	?
O=C(O)C(S)[C@@H](S)C(=O)O (stereo partly drawn)	3.98µM*	.	.	.	.
CN1C(=O)/C(=N/OC(=O)c2ccccc2)c2ccccc21	-18.1%	-5.1%	4.9	-0.4%	11.9µM*
O=C1CN(c2nc(-c3cccs3)nc3sc4c(c23)CCCC4)CCN1	16.1%	-0.6%	-17.5	3.5%	26.7µM*
Cc1cc(C)c(S(=O)(=O)C(C)C)c(=O)[nH]1	4.4%	0.1%	18.7	2.6%	23.8µM*
O=[N+]([O-])c1cccc(OCc2cn3cccnc3n2)c1	-3.2%	0.6%	-0.5	-1.3%	26.7µM*
CCc1ccc(S(=O)(=O)Nc2cc(SCC(=O)O)c(O)c3ccccc23)cc1	?	-0.5%	25.1	?	1.19µM*
C[C@@H](O)[C@H]1C(=O)N2C(C(=O)O)=C(SCCN=CN)C[C@H]12	4.1%	.	-6.5	.	.
Nc1sc2c(c1C(=O)NC1CC1)CCCC2	79.4µM*	-4.8%	3.9	14.4%	18.9µM*
CCCc1cc(=O)oc2c(CN3CCCC3)c(O)c(Cl)cc12	6.6%	-3.3%	4.2	0.4%	-9.5%
COc1ccc(NC(=O)c2nn(C)c3c2CS(=O)(=O)c2ccccc2-3)cc1Cl	3.2%	.	.	.	.
COc1ccc(CCNc2ncnc3c2c(C)c(C)n3CCCN(C)C)cc1OC	6.5%	-2.8%	-9.1	-5.8%	-4.7%
CCOC(=O)c1cc2c(=O)n3ccccc3nc2n(CC(C)C)c1=NC(=O)C(C)(C)Oc1ccc(Cl)cc1	-19.3%	.	.	.	.
COc1ccc(-c2cc(-c3cccs3)c(C#N)c(SCC(=O)NCc3ccccc3)n2)cc1	-0.1%	-1.8%	6.0	6.0%	0.8%
N=C1CCCC1C(=S)SCCC(N)=O (stereo not drawn)	.	.	.	.	-0.2%
O=C(Nc1cccc(Cl)c1)C1CCCN(c2ncnc3c2nc2n3CCCCC2)C1 (stereo not drawn)	-21.5%	.	.	.	.
COc1ccc(C2/C=C\CC(NC(=O)OCC3c4ccccc4-c4ccccc43)CC(=O)N2Cc2cccc(F)c2)cc1 (stereo not drawn)	-6.8%	.	.	.	.
Cc1nc2ccccc2n2c(O)c(CC(=O)O)cc12	-6.3%	?	-0.1	-6.8%	23.8µM*
